The campaign covered roughly 420,000 compounds. About 64,000 (15%) were called active. Inconclusive results (about 27%) are left out. Calls come from the whole dose curve; as a rule, active = well fitted inhibition curve with a large enough effect; inconclusive = small, poorly fitted or top-dose-only effect; inactive = flat fitted curve, though single readings scatter. A selection follows. A call without a number means that no potency is given here.
Assay: qHTS for Inhibitors of human tyrosyl-DNA phosphodiesterase 1 (TDP1): qHTS in cells in absence of CPT; note: nearly all actives have a fitted effect of over 55% in size
Details: DT40 Tdp1-/- hTDP1 cells, no CPT, ATP luminescence, 48 h; activity change, negative = growth inhibition: at 46.2 µM (top of the series)
How it was run: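 Stably hTDP1-transfected Tdp1-null chicken DT40 cells were treated with library compounds minus camptothecin and grown for at least 48 hr at 37 °C, after which cellular ATP was quantified by luminescence.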
Potency is the fitted concentration of half-maximal effect.

Row | SMILES | Potency
1 | COc1ccc(-n2c(-c3ccc(OC)c(OC)c3)n[nH]c2=S)cc1 | inactive
2 | N#CCCN1CCN(S(=O)(=O)c2ccc(S(=O)(=O)NC3CCCCC3)cc2)CC1 | inactive
3 | Cc1cc(=O)oc2c1ccc1ccccc12 | inactive
4 | CCOC(=O)[C@]12CCCC=C1N(Cc1cccc3ccccc13)C(=O)[C@H](CC(=O)NCC13CC4CC(CC(C4)C1)C3)C2 | 23.1 µM (active)
5 | Cc1nn(C)cc1CNC(=O)Nc1ccc(Cl)cc1 | inactive
6 | Cc1nn(C(C)C(=O)NCCc2ccccc2)c(=O)c2c1sc1ccccc12 (stereo not given) | 16.4 µM (active)
7 | CN(C)/C=C(/C(=O)c1ccccc1Cl)S(C)(=O)=O | inactive
8 | O=S(=O)(Oc1ccccc1C(=S)N1CCOCC1)c1ccc(Cl)cc1 | inactive
9 | COc1ccc(S(=O)(=O)NCCCc2ccccc2)cc1 | inactive
10 | Cc1ccnc(-n2sc3ccccc3c2=O)n1 | 5.17 µM (active)
11 | O=C1CSC2=NCN(c3ccccc3)CN12 | inactive
12 | Cc1cccc[n+]1CC(=O)c1ccccc1 | inactive
13 | Cc1ccc(N2C(=O)C(CC(=O)Nc3cccc(F)c3)N(CCc3ccncc3)C2=O)cc1 (stereo not given) | inactive
14 | Cc1cc(NC(=O)CSc2nnc(Nc3ccccc3F)s2)no1 | inactive
15 | Cc1cc(OCc2ccc(C(=O)Nc3ccc(C(=O)O)cc3)o2)ccc1Cl | inactive
16 | Cc1ccc(S(=O)(=O)N2[C@@H](Cc3ccccc3)CO[C@H]2CC(=O)OCc2ccccc2)cc1 | 23.1 µM (active)
17 | CCCCN(C)Cc1c(C)[nH]c2ccc(Cl)cc2c1=O | inactive
18 | CN(C)NC(=O)c1csnc1-c1c(Cl)cccc1Cl | inactive
19 | O=C(Cc1ccc(Br)cc1)NCCc1ccccc1 | inactive
20 | Cc1nc(Cl)cc(N/N=C/c2ccccc2)n1 | inactive
21 | Cc1nn(-c2ccccc2)c(C)c1/C=N/NC(=O)CSc1nc2ccccc2c(=O)n1-c1ccccc1 | 18.4 µM (active)
22 | COc1ccc(Cc2nnnn2CC(=O)O)cc1 | inactive

Row | SMILES | Potency
23 | CN(c1ccc(OCC(=O)OCC(=O)Nc2cccc([N+](=O)[O-])c2)cc1)S(=O)(=O)c1ccc(F)cc1 | inactive
24 | CN(C)S(=O)(=O)c1ccc(NC(=O)COC(=O)Cn2[nH]c(=O)c3ccccc3c2=O)cc1 | inactive
25 | CN(C)C(=O)c1ccc(-c2cncnc2NC2CCNCC2)cc1 | inactive
26 | COc1ccc(CCNC(=O)COC(=O)/C=C/c2cccs2)cc1OC | inactive
27 | Cc1ccc(C(=O)Nc2ccccc2-c2ccccc2)cc1S(=O)(=O)Nc1ccccc1 | 14.6 µM (active)
28 | O=C(CCn1c(=O)oc2ccccc21)Nc1ccon1 | inactive
29 | CCCC(C)C(=O)Nc1ccc(NC(C)=O)cc1 (stereo not given) | inactive
30 | O=C(c1ccc(Cl)cc1)N1N=C(c2ccccn2)CC1(O)C(F)(F)F (stereo not given) | 14.6 µM (active)
31 | CC(C)(C)c1ccc(NC(=O)NCc2ccco2)cc1 | 14.6 µM (active)
32 | COCC1CCCN(C(=O)c2ccc3oc(C(C)C)nc3c2)C1 (stereo not given) | inactive
33 | Cc1nc2cc(NC(=O)NC3CC3)ccc2n1C | inactive
34 | O=C(O)c1ccccc1C(=O)NC1=NN(c2ccccc2)CC1 | inactive
35 | O=C(c1cccs1)N1C[C@H](n2cc(C3CC3)nn2)[C@@H](O)C[C@@H]1c1ccccc1 | inactive
36 | Cc1ccc(C(=O)Nc2ccc(OCc3cc(=O)n4c(C)csc4n3)cc2)cc1 | inactive
37 | O=C(COc1nsnc1N1CCOCC1)Nc1ccccc1Cl | inactive
38 | COC(=O)[C@@]1(Sc2ccc(C)cc2)CC(=O)N(c2cccc(SC)c2)[C@@H]1c1ccccc1 | inactive
39 | CCC(=O)Nc1c(C)n[nH]c1C | inactive
40 | O=C(CCN1C(=O)[C@H]2CC=CC[C@H]2C1=O)NCc1nc(-c2ccccc2)no1 | inactive
41 | CCN(CC)CCNC(=O)c1ccc(NS(=O)(=O)c2ccc3c(c2)OCCO3)cc1 | inactive
42 | CN1OC[C@@H]2CN(C(=O)c3cccc4ccccc34)[C@H](c3ccc(N4CCCCC4)cc3)C[C@@H]21 | inactive
43 | COc1cc(SC)ccc1C(=O)NNC(=O)C1COc2ccccc2O1 (stereo not given) | inactive
44 | CCCCNC(=O)c1ccc(-n2c(=S)[nH]c3ccccc3c2=O)cc1 | inactive

Row | SMILES | Potency
45 | CCCN1Cc2cccc(C(=O)NCc3ccccc3)c2C1=O | inactive
46 | O=C1OCCOC2CCCc3oc(-c4ccccc4)c1c32 (stereo not given) | inactive
47 | CCCOc1ccc(-c2nc(N)n[nH]2)cc1 | inactive
48 | COc1ccc(C(=O)COC(=O)C(O)c2ccccc2)c(OC)c1 (stereo not given) | inactive
49 | C/C(=N\Nc1ccccc1)c1cccs1 | inactive
50 | COc1cccc(C(=O)N(Cc2cccc(Cl)c2)Cc2ccco2)c1 | 14.6 µM (active)
51 | CCOC(=O)c1c(C)[nH]c(C(=O)OCC(=O)N2CCCC2=O)c1C | inactive
52 | Nc1nnc(C2CCCC2)s1 | inactive
53 | Cc1cc(C)nc(NC2=NCC(=O)N2c2ccc(Cl)cc2)n1 | inactive
54 | Cc1ccc(C(=O)Nc2cc3c(cc2N2CCCC2)n(C)c(=O)c(=O)n3C)cc1 | 20.6 µM (active)
55 | Cc1cc(=O)oc2cc(OCC(=O)N3CCN(c4ccc(F)cc4)CC3)c(Cl)cc12 | inactive
56 | O=C(CN1CCOCC1)Nc1c2c(nc3c1CCC3)CCC2 | inactive
57 | O=C(CN(CC1CCCO1)C(=O)CNS(=O)(=O)c1ccc(F)cc1)NCc1ccco1 (stereo not given) | inactive
58 | CCOC(=O)c1cnc2c(C)cc(C)cc2c1Nc1ccc(N2CCOCC2)cc1 | 5.8 µM (active)
59 | Cc1ccc(N2C(=O)C(NC(=O)c3c(F)cccc3F)(C(F)(F)F)C3=C2CC(C)(C)CC3=O)cc1 (stereo not given) | inactive
60 | O=c1[nH]c(NCCO)nnc1Cc1ccc(Cl)cc1 | inactive
61 | O=C(Nc1cccc(Cl)c1)Nc1nnc(-c2ccccc2)o1 | 16.4 µM (active)
62 | COc1ccc(-c2c(C)c3ccc(O)c(CN4CCN(C)CC4)c3oc2=O)cc1OC | inactive
63 | O=C1C(c2[nH]c3ccccc3c2O)=Nc2ccccc21 | inactive
64 | Cc1cc(C)n2nc(C(=O)N3CCN(Cc4ccc5c(c4)OCO5)CC3)nc2n1 | inactive
65 | O=C(/C=C/c1ccc(Cl)cc1)N1CCN(c2ccccc2[N+](=O)[O-])CC1 | inactive
66 | CCC1CCCCN1CCCNC(=O)C1CCC(Cn2c(=O)[nH]c3ccccc3c2=O)CC1 (stereo not given) | inactive

Row | SMILES | Potency
67 | O=C(Nc1ccc(-n2cccn2)cc1)C1CCN(Cc2ccsc2)CC1 | inactive
68 | COc1cccc(CN(C)CC(O)COC(c2ccccc2)c2ccccc2C)c1 (stereo not given) | 16.4 µM (active)
69 | O=C(Cn1ncc2c3ccccc3n(Cc3ccccc3)c2c1=O)NC1CCCCCC1 | 3.66 µM (active)
70 | Cc1ccc(S(=O)(=O)Nc2ccccc2CNc2c(C)n(C)n(-c3ccccc3)c2=O)cc1 | inactive
71 | CNS(=O)(=O)c1cccc(C(=O)NCC2CCCCC2)c1 | inactive
72 | CC(C)(C)c1ccc(S(=O)(=O)NC(=O)C2(C)CCN2C(=O)CC2CC2)cc1 (stereo not given) | inactive
73 | COc1ccc(C2C(C(C)=O)=C(O)C(=O)N2CCc2c[nH]c3ccccc23)cc1 (stereo not given) | inactive
74 | CCOC(=O)CNc1nc(Cl)nc(Nc2ccc(OC)cc2OC)n1 | inactive
75 | CS(=O)(=O)N1CCN(C(=O)Cc2ccccc2)CC1 | inactive
76 | CCN(CC)S(=O)(=O)c1ccc(N(C)Cc2ccc(C(F)(F)F)cc2)nc1 | 13 µM (active)
77 | CCOC(=O)N1CCC(NC(=O)C(NS(=O)(=O)c2ccc3c(c2)CCN3C(=O)CC)C(C)C)CC1 (stereo not given) | inactive
78 | Cc1cccc(C(=O)Nc2ccccc2C(=O)NCc2cccnc2)c1 | inactive
79 | CC(C)CCN1CCN=C1N(C)C | inactive
80 | COc1ccc(Cn2c(=O)oc3ccccc32)cc1 | inactive
81 | Cc1cccc2c3c(ccc12)C1=C(C(=O)C3=O)C(C)CO1 (stereo not given) | inactive
82 | C/C(=N\N1CCN(Cc2ccc(C)cc2)CC1)c1ccco1 | inactive
83 | COc1cc(/C=C/C(=O)O)cc(S(=O)(=O)Nc2ccccc2SC)c1OC | inactive
84 | O=C(CC1NCCNC1=O)Nc1ccc(Oc2ccccc2)cc1 (stereo not given) | inactive
85 | Cc1ccc(NC(=O)Cn2nnc(C(=O)NCc3ccco3)c2N)c(C)c1 | inactive
86 | Cc1ccc(S(=O)(=O)/N=C(/NC(=S)Nc2c(C)n(C)n(-c3ccccc3)c2=O)c2ccccc2)cc1 | inactive
87 | COc1ccc(NC(=O)CNC(=O)Cn2ccc3ccccc3c2=O)c(OC)c1 | inactive
88 | COc1ccc(CCn2nnnc2C(c2ccccc2)N2CCN(C)CC2)cc1OC (stereo not given) | inactive

Row | SMILES | Potency
89 | Cc1cc([N+](=O)[O-])c(-c2ccc(/C=N/n3cnnc3)o2)cc1Cl | inactive
90 | COc1ccc(-c2cn3cccnc3n2)cc1 | inactive
91 | Cc1ccc(NC(=O)/C(=C\c2ccccc2)NC(=O)c2ccco2)cc1 | inactive
92 | CCOc1ccc(-c2n[nH]c(=S)n2/N=C/c2cc3c(cc2[N+](=O)[O-])OCO3)cc1 | inactive
93 | Cc1cccc(OCCCC(=O)Nc2ccc(S(=O)(=O)N3CCCC3)cc2)c1 | 18.4 µM (active)
94 | COc1ccc(CCNc2ncnc3onc(-c4ccc(Cl)cc4)c23)c(OC)c1 | 14.6 µM (active)
95 | COc1ccc(C(=O)NC(=S)N2CCNC(=O)C2CC(=O)OC(C)C)cc1 (stereo not given) | inactive
96 | NS(=O)(=O)c1ccc(CCNC(=O)c2ccc(Cl)cc2[N+](=O)[O-])cc1 | inactive
97 | CCC(=O)Nc1c(C(=O)N2CCN(c3ccc(F)cc3)CC2)oc2ccccc12 | 25.9 µM (active)
98 | CN=C(NC#N)NCCSCc1nc[nH]c1C | inactive
99 | COC(=O)c1ccc(/C=N\n2c(C)nnc2C)cc1 | inactive
100 | Cc1ccc(OCCCn2c(=O)oc3ccccc32)cc1 | inactive
101 | O=C1CCC(Cc2ccccc2)N1 (stereo not given) | inactive
102 | COc1ccc(C(=O)OCC(=O)c2ccc(C)c(S(=O)(=O)N3CCOCC3)c2)cc1OC | 11.6 µM (active)
103 | COc1cc(/C=C/C(=O)OCC(=O)NCCCc2ccccc2)ccc1O | inactive
104 | O=C(NCCCn1ccnc1)C(=O)c1cn(CC(=O)N2CCCCCC2)c2ccccc12 | inactive
105 | Cc1ccc(C(=O)CS(C)(=O)=O)cc1 | inactive
106 | CCCC(=O)Nc1nnc(-c2ccccc2)o1 | inactive
107 | COc1ccc(N2CCN(c3cc(C)nc4nncn34)CC2)cc1 | 16.4 µM (active)
108 | COc1ccc(NC(=O)c2sc3nc(C)nc(N4CCN(c5ccccn5)CC4)c3c2C)c(OC)c1 | 11.6 µM (active)
109 | COc1ccc(CNC(=O)COCc2cc(-c3cccs3)on2)cc1OC | 23.1 µM (active)
110 | CC1(C(=O)NCc2ccccc2)CSCC(=O)N1CCCN1CCOCC1 (stereo not given) | inactive
